Assay results from PubChem BioAssay AID2732 (Emory University Molecular Libraries Screening Center, 2010).
In all, about 220,000 compounds went through this assay and about 8,200 (3.7%) were called active.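 Rule for the calls: active = compounds that reduced the stress-induced luciferase reporter signal by more than about 70% of percent inhibition (limit read from the data); inactive = the rest.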 For the sample, actives were picked, then their nearest neighbours and some compounds at random. Residues, ends and D or L forms follow the SMILES beside them. *: point of attachment. Bz = O=C(c1ccccc1)*

Experiment: inhibitors of CHOP promoter induction, primary screen, cell-based, unfolded protein response, luciferase reporter (AID 2732);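 note: 0% = tunicamycin plus vehicle and 100% = wells without tunicamycin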
Conditions: CHO-K1 CHOP-promoter luciferase, tunicamycin-induced, 15-18 h; at 10 µM; hits give high values

| SMILES | inhibition |
| --- | --- |
| CCC(=O)c1ccc(OCC(=O)Nc2ccc3nc(C)sc3c2)cc1 | 0.17% (inactive) |
| Cn1nc(C(F)(F)F)cc1C(=O)O | 13.6% (inactive) |
| CCOC(=O)c1c(N)nn(C(=O)c2ccccc2)c1-c1ccccc1 | 72.5% (active) |
| CC(NS(=O)(=O)c1ccccc1)c1n[nH]c(=S)n1-c1ccccc1 (stereo not given) | 19.4% (inactive) |
| COc1ccccc1-n1c(SCC(=O)O)nc2sc3c(c2c1=O)CCC3 | 8.81% (inactive) |
| O=C(N/N=C/c1c(Cl)[nH]c2ccccc12)c1sc2ccccc2c1Cl | 44.3% (inactive) |
| Cc1cnc(NC(=O)Cn2cnc3c2c(=O)n(C)c(=O)n3C)s1 | -10.1% (inactive) |
| N#Cc1c(N)n(CCOC(=O)c2ccc(Cl)cc2)c2nc3ccccc3nc12 | -17.1% (inactive) |
| O=C1/C(=C/c2cccs2)SC(=S)N1C1CCS(=O)(=O)C1 (stereo not given) | 8.4% (inactive) |
| Cc1oc(C(N)=O)cc1COc1ccc(C(N)=O)cc1 | 0.47% (inactive) |
| COc1cc2[nH]c(=S)n(Cc3ccc(F)cc3)c(=O)c2cc1OC | 90.9% (active) |
| Nc1ccccc1Sc1cc(Cl)nnc1Cl | 20% (inactive) |
| CNC(=O)c1cccc2nc3ccccc3nc12 | -2.58% (inactive) |
| C=C(C)C(=O)Nc1cccc(C2=NOC3(C2)C[C@H](C(N)=O)N(C(=O)C(c2ccccc2)c2ccccc2)C3)c1 (stereo not given in full) | -8.97% (inactive) |
| O=C(CSCC(=O)Nc1cccc([N+](=O)[O-])c1)Nc1ccccc1 | -4.34% (inactive) |
| O=C(CC(O)(C(F)(F)F)C(F)(F)F)Nc1ccc(Cl)c(Cl)c1 | 86% (active) |
| N/C(=N\OC(=O)Nc1ccccc1)c1ccno1 | -5.09% (inactive) |
| O=C(O)COc1ccc(-c2nccc(-c3cccs3)n2)cc1 | 73.8% (active) |
| O=S(=O)(/N=C(/Nc1ccccn1)c1ccccc1)c1ccc(Cl)cc1 | 8.33% (inactive) |
| COc1ccc(N2CCC(CNC(=S)Nc3c(C)cccc3C)C2)cc1 (stereo not given) | 18.6% (inactive) |
| CN(C)C(=O)c1nc2ccc(Cl)cn2c1CNCc1cccc(OC(F)(F)F)c1 | -1.69% (inactive) |
| O=C(Cc1cccc2ccccc12)NCCC1=CCCCC1 | 40.1% (inactive) |

| SMILES | inhibition |
| --- | --- |
| C=CCNC(=O)c1sc(SC)cc1-c1ccc(Cl)cc1 | 72.1% (active) |
| CCn1cc(C(=O)NCc2ccc3c(c2)OCO3)c2cc(OC)c(OC)cc2c1=O | 33.4% (inactive) |
| O=C(NC(Cc1ccccc1)C(=O)N1CCCC1C(=O)O)c1ccccc1 (stereo not drawn) (Bz-Phe-Pro-OH; configuration not given here) | -0.39% (inactive) |
| COc1ccc(OC)c(NC(=O)N[C@H](Cc2ccccc2)C(=O)NN)c1 | 17.5% (inactive) |
| Cc1cc(-n2cnc(-c3cn(C)nc3C)n2)no1 | -11.3% (inactive) |
| Nc1ccc(N=Nc2ccccc2Cl)c(N)n1 | -4.49% (inactive) |
| Cc1ccc(CC(=O)Nc2ccc(OC(F)F)c(Cl)c2)cc1C | 62% (inactive) |
| CCCc1ccc(-c2c(C)sc(NC(=O)c3ccnn3C)c2C#N)cc1 | 76.4% (active) |
| Cc1nc(SCC(=O)Nc2cc(C)on2)c2c3c(sc2n1)CCCC3 | 97.7% (active) |
| Cc1cccc(C)c1Nc1c(-c2ccccc2O)nc2ncccn12 | 6.71% (inactive) |
| O=c1c(/C=N/O)coc2ccc(Cl)cc12 | 3.04% (inactive) |
| S=C(NCC1COc2ccccc2O1)Nc1ccc(Br)cc1 (stereo not given) | 81.2% (active) |
| CCn1c(=O)c([N+](=O)[O-])c(NCc2ccc3c(c2)OCO3)c2ccccc21 | 22.4% (inactive) |
| O=C(Cc1cccc2ccccc12)NNC(=O)Nc1ccc(Cl)cc1 | 13.2% (inactive) |
| COC(=O)c1cc(Cl)c(NC(=O)c2ccco2)cc1OC | -8.18% (inactive) |
| CC(=O)c1c(C)[nH]c(C(=O)COC(=O)c2cccc(S(=O)(=O)N(C)c3ccccc3)c2)c1C | 86.8% (active) |
| O=C(NC(Nc1nc2ccc([N+](=O)[O-])cc2s1)(C(F)(F)F)C(F)(F)F)c1ccccc1 | 106% (active) |
| COc1ccc(C(=O)N2CC3(C)CC2CC(C)(C)C3)cc1OC (stereo not given) | -6.24% (inactive) |
| Cc1cnc(NC(=O)c2ccccn2)s1 | 8.8% (inactive) |
| O=C(CCl)Nc1cccc(CP(=O)(c2ccccc2)c2ccccc2)c1 | -134% (inactive) |
| O=S(=O)(NCCc1csc(-c2ccccc2)n1)c1cccnc1 | 10.5% (inactive) |
| CCc1nc(NCCO)c(C#N)c2c1CCCC2 | 17.2% (inactive) |

| SMILES | inhibition |
| --- | --- |
| Nc1nnn(CC(=O)N/N=C/c2ccccc2)n1 | 9.73% (inactive) |
| O=c1c2ccccc2c(-c2ccccc2)nn1Cc1ccccc1 | 43.8% (inactive) |
| Cc1ccc(-c2cn3cc(C)ccc3n2)cc1 | 95.9% (active) |
| Cc1ccc(Nc2nc(N)nc(CSc3nnc(C)s3)n2)cc1 | -43.6% (inactive) |
| Cc1ccc(Nc2cc(C)nc3c(C)ccc([N+](=O)[O-])c23)cc1 | 71.4% (active) |
| Cc1ccccc1NC(=O)CN1C(=O)N/C(=C\c2cccn2-c2cccc(C(=O)O)c2)C1=O | 1.36% (inactive) |
| COc1ccc(C2CC(c3ccccc3)=NN2C(=O)c2ccc(Cl)c([N+](=O)[O-])c2)cc1 (stereo not given) | -21.3% (inactive) |
| O=C(O)CCCCCCCCCC[n+]1ccccc1 | -11.5% (inactive) |
| COc1ccc(C(=O)N/N=C(\C)CC(=O)Nc2ccc(Cl)cn2)cc1 | 4.2% (inactive) |
| Cc1ccc(C(=O)Nc2nc(N)n(-c3ccccc3)n2)cc1 | 12.8% (inactive) |
| COc1ccc(C(=O)/C=C/Nc2ccccn2)cc1 | 73.5% (active) |
| O=C(NNC(=O)c1csc(-c2cccnc2)n1)Nc1ccc(Cl)cc1 | -32.3% (inactive) |
| CCn1nc(C)c(/C=N/NC(=O)Cc2ccc(Cl)cc2)c1C | 14.1% (inactive) |
| CS(=O)(=O)c1ccc(Cl)c(NC(=O)Nc2ccccc2)c1 | 2.73% (inactive) |
| CCNc1nc(NCC)nc(N(C)n2cnnc2)n1 | 2.32% (inactive) |
| COC(=O)c1ccc(NC(=O)Nc2ccc(C)cc2)cc1 | 26.6% (inactive) |
| CC1(C)C2CCC1(C)C(OC(=O)c1ccc(O)cc1)C2 (stereo not given) | 77.6% (active) |
| C[n+]1ccccc1C1CCCC/C1=N\Nc1ccc([N+](=O)[O-])cc1[N+](=O)[O-] (stereo not given) | 8.15% (inactive) |
| CCCN1CNC(=S)N(CCc2ccccc2)C1 | 1.62% (inactive) |
| CC(=O)c1ccc(S(=O)(=O)N2CCN(C(=O)/C=C/c3ccc4ccccc4n3)CC2)cc1 | 60% (inactive) |
| CSc1sc(C(=O)NC(=O)NCc2cccnc2)c(C)c1-c1ccon1 | 28.4% (inactive) |
